PubChem BioAssay (EPA / NIEHS)
The source made the active and inactive calls. The calls were made as follows: active = hit-call score of the fitted dose curve at least 0.9, where 1 is the maximum; inactive = score below 0.9.

What was measured:
[1] = ATG_GLI_CIS: Attagene CIS-FACTORIAL HepG2 Assay for human Zinc Finger Protein GLI1 (AID 2282945); conditions: HepG2, Attagene cis-factorial reporter mRNA, GLI element; actives raise or lower the signal
Procedure, shortened: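 Transiently transfected HepG2 cells report endogenous transcription factor activity via cis-element-driven reporter units. After 24 h compound exposure, reporter mRNA was measured by RT-PCR with capillary electrophoresis; bidirectional fitting against DMSO baseline.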

[2] = target: Bile acid receptor (Homo sapiens) (UniProt Q96RI1); assay: ATG_IR1_CIS: Attagene CIS-FACTORIAL HepG2 Assay for human Nuclear Receptor Subfamily 1 Group H Member 4 (NR1H4), IR1 submotif (AID 2282946); conditions: IR1 reporter transcription, actives raise or lower the signal
Chain of Bile acid receptor (Homo sapiens) (Q96RI1 whole entry, looked up): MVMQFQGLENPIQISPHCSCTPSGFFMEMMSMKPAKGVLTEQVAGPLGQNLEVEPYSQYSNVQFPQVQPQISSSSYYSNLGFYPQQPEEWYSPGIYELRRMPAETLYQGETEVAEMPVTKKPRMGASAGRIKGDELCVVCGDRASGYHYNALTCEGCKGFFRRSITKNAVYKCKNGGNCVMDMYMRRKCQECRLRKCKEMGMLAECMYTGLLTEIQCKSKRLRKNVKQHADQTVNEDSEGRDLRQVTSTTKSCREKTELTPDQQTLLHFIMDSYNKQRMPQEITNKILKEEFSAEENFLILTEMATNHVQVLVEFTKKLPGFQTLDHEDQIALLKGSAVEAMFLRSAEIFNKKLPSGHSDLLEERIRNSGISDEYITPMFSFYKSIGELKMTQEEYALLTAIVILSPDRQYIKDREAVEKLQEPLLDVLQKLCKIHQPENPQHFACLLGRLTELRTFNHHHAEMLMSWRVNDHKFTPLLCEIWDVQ
Procedure, shortened: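 HepG2 cells transiently transfected with multiple cis-promoter-driven reporter units to measure endogenous transcription factor activity; 24 h exposure. Reporter mRNA read by RT-PCR, FAM labelling, HpaI digestion and capillary electrophoresis. Bidirectional fit versus DMSO.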

[3] = ATG_ISRE_CIS: Attagene CIS-FACTORIAL HepG2 Assay for human Interferon Regulatory Factor 1 (IRF1) binding to an Interferon-Stimulated Response Element (ISRE) (AID 2282948); conditions: HepG2 ISRE cis-reporter (Attagene), mRNA transcription readout; actives raise or lower the signal
Procedure, shortened: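 HepG2 cells transiently transfected with multiplexed cis-promoter reporter units; after 24 h compound exposure, reporter mRNA quantified by RT-PCR, FAM labelling, HpaI digestion and capillary electrophoresis. Bidirectional fit versus DMSO baseline.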

[4] = ATG_M_32_CIS: Attagene CIS-FACTORIAL HepG2 Assay for M32 Transcription Factor (Internal Marker) (AID 2282949); conditions: HepG2 Attagene cis-factorial M32 reporter, mRNA; actives raise or lower the signal;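 also: background control marker of the multiplexed CIS panel rather than a real target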
Procedure, shortened: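 Fluorescent capillary electrophoresis peaks of HpaI-digested, FAM-labelled RT-PCR reporter products give the signal. Source: transiently transfected human liver HepG2 cells, 24 h after chemical dosing; bidirectional fitting against DMSO.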

[5] = ATG_M_06_CIS: Attagene CIS-FACTORIAL HepG2 Assay for M06 Transcription Factor (Internal Marker) (AID 2282950); conditions: HepG2 Attagene CIS-FACTORIAL M06 internal marker reporter; actives raise or lower the signal
Procedure, shortened: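 Internal background marker within multiplexed cis-reporter HepG2 system. Cells transiently transfected, dosed 24 h; reporter mRNA measured by RT-PCR, HpaI digestion and capillary electrophoresis. Bidirectional fit relative to DMSO.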

[6] = target: Hypoxia-inducible factor 1-alpha (Homo sapiens) (UniProt Q16665); assay: ATG_HIF1a_CIS: Attagene CIS-FACTORIAL HepG2 Assay for human Hypoxia Inducible Factor 1 (HIF1A) (AID 2282951); conditions: HepG2 Attagene cis-factorial HIF1a reporter transcription; actives raise or lower the signal
Chain of Hypoxia-inducible factor 1-alpha (Homo sapiens) (Q16665 whole entry, looked up): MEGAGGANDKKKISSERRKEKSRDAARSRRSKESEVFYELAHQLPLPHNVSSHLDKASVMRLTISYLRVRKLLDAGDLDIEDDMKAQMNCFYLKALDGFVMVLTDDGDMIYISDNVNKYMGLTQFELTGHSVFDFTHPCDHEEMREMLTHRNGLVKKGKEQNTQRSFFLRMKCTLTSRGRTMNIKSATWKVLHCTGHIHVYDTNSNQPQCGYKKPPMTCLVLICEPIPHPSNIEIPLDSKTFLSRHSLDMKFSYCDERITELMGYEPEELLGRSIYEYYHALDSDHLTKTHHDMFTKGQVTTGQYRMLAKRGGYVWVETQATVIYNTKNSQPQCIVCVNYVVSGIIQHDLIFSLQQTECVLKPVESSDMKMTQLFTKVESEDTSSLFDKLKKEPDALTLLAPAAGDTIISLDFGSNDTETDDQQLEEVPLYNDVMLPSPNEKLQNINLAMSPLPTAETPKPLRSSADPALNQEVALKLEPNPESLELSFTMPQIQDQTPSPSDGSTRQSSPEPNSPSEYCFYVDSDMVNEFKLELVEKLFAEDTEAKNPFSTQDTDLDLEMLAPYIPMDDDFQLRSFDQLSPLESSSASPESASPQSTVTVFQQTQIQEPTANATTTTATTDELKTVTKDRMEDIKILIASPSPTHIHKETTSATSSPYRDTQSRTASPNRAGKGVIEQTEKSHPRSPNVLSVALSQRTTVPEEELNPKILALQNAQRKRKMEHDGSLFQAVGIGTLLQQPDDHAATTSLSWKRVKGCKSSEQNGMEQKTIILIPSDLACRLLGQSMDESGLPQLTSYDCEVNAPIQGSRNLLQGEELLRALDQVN
Procedure, shortened: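 HepG2, transient cis-reporter library, 24 h dosing. RNA → RT (oligo dT) → PCR → 6-FAM primer extension → HpaI → CE. Bidirectional curve fit vs DMSO.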

[7] = target: Hepatocyte nuclear factor 6 (Homo sapiens) (UniProt Q9UBC0); assay: ATG_HNF6_CIS: Attagene CIS-FACTORIAL HepG2 Assay for human Hepatocyte Nuclear Factor 6 (HNF6) (AID 2282952); conditions: HepG2 Attagene cis-factorial HNF6 reporter transcription; actives raise or lower the signal
Chain of Hepatocyte nuclear factor 6 (Homo sapiens) (Q9UBC0 whole entry, looked up): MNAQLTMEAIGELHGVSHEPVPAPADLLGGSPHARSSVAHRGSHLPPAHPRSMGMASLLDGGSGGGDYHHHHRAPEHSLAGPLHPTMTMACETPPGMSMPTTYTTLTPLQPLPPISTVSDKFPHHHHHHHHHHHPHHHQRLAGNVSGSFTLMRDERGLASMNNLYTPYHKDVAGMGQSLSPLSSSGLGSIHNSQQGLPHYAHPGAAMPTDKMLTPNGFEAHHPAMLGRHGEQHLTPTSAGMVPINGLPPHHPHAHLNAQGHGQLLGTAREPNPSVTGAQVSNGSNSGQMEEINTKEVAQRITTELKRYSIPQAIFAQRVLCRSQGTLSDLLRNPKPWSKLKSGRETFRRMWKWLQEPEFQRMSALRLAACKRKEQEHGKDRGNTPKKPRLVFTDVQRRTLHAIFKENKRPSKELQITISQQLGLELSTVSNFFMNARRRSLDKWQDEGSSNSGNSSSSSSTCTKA
Procedure, shortened: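 Transiently transfected HepG2 cells expressing cis-regulated reporter transcription units were exposed to chemical for 24 h in a 24-well format. Reporter transcript abundance was determined by fluorescence capillary electrophoresis.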

[8] = target: Heat shock factor protein 1 (Homo sapiens) (UniProt Q00613); assay: ATG_HSE_CIS: Attagene CIS-FACTORIAL HepG2 Assay for human Heat Shock Transcription Factor 1 (HSE) (AID 2282953); conditions: HepG2 HSE cis-reporter, Attagene RNA transcription; actives raise or lower the signal
Chain of Heat shock factor protein 1 (Homo sapiens) (Q00613 whole entry, looked up): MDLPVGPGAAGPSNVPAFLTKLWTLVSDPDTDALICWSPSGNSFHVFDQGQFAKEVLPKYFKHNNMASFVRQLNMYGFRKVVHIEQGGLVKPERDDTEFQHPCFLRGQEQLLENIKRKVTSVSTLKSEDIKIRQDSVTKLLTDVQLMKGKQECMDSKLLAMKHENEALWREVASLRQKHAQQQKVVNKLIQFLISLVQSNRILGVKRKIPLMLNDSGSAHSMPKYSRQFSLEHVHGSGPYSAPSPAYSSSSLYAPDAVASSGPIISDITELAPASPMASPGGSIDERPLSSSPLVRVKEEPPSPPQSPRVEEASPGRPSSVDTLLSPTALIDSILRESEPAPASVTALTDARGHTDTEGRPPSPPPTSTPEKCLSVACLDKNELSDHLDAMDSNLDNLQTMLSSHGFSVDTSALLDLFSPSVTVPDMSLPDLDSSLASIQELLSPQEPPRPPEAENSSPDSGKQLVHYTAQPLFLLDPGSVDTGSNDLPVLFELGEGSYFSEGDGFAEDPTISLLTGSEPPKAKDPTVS
Procedure, shortened: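 HepG2 cells transfected with cis-promoter reporter units sensing endogenous transcription factor activity; reporter mRNA quantified 24 h post-dose by RT-PCR and capillary electrophoresis of 6-FAM-labelled products. Bidirectional fitting against DMSO.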

[9] = ATG_MRE_CIS: Attagene CIS-FACTORIAL HepG2 Assay for human Metal Responsive Element (MRE) (AID 2282954); conditions: HepG2 MRE cis-reporter transcription, Attagene multiplex; actives raise or lower the signal
Procedure, shortened: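 HepG2 cells transiently transfected with cis-element-driven reporter units; mRNA measured 24 h after dosing. Reporter transcripts quantified by RT-PCR, FAM labelling, HpaI digestion and capillary electrophoresis; bidirectional fit versus DMSO.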

[10] = target: Paired box protein Pax-6 (Homo sapiens) (UniProt P26367); assay: ATG_Pax6_CIS: Attagene CIS-FACTORIAL HepG2 Assay for human Paired Box 6 (PAX6) (AID 2282956); conditions: HepG2 CIS-FACTORIAL PAX6 reporter transcription, RNA readout; actives raise or lower the signal
Chain of Paired box protein Pax-6 (Homo sapiens) (P26367 whole entry, looked up): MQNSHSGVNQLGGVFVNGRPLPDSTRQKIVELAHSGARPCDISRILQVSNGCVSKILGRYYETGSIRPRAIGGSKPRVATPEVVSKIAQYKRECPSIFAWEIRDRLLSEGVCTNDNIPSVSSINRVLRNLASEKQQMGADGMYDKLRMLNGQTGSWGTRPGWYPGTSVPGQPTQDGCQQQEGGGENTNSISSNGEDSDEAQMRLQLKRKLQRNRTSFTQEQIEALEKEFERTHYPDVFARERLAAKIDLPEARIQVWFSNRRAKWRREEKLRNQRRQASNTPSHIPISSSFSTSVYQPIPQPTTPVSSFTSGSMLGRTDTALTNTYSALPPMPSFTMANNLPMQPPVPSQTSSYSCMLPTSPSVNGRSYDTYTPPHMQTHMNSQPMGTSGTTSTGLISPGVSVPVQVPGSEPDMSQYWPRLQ
Procedure, shortened: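 HepG2 cells transiently transfected with multiplexed cis-promoter reporter units (endogenous TF activity) were dosed for 24 h. Reporter mRNA was quantified by RT-PCR, 6-FAM labeling, HpaI digestion and capillary electrophoresis; bidirectional fitting versus DMSO baseline.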

[11] = ATG_PXRE_CIS: Attagene CIS-FACTORIAL HepG2 Assay for human Pregnane X Receptor Element (PXRE) (AID 2282957); conditions: HepG2 Attagene CIS-FACTORIAL PXRE reporter, mRNA; actives raise or lower the signal
Procedure, shortened: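 Cis-element reporter mRNA in human hepatoma HepG2 cells is measured 24 h post-dosing by RT-PCR, primer-extension labeling and capillary electrophoresis; gain or loss of signal is fitted relative to DMSO.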

[12] = ATG_PPRE_CIS: Attagene CIS-FACTORIAL HepG2 Assay for human Peroxisome Proliferator-activated Response Element (PPRE) (AID 2282958); conditions: HepG2 PPRE cis-element reporter, Attagene transcription factor profiling; actives raise or lower the signal
Procedure, shortened: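 Transcript-level reporter induction in transfected HepG2 cells after 24 h chemical exposure, quantified by fluorescence from RT-PCR products separated by capillary electrophoresis.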

[13] = ATG_Sox_CIS: Attagene CIS-FACTORIAL HepG2 Assay for human SRY-box transcription factor (SOX) (AID 2282960); conditions: HepG2 Attagene cis-factorial SOX reporter, mRNA; actives raise or lower the signal
Procedure, shortened: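 Cells were transfected with reporter constructs under cis-regulatory promoters, then exposed to chemicals for 24 h. Reporter transcripts were quantified by fluorescence after RT-PCR and capillary electrophoresis; activity was fitted in both directions against DMSO.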

[14] = target: Transcription factor Sp1 (Homo sapiens) (UniProt P08047); assay: ATG_Sp1_CIS: Attagene CIS-FACTORIAL HepG2 Assay for human Specificity Protein 1 (Sp1) (AID 2282961); conditions: HepG2 Sp1 cis-reporter transcription, actives raise or lower the signal
Chain of Transcription factor Sp1 (Homo sapiens) (P08047 whole entry, looked up): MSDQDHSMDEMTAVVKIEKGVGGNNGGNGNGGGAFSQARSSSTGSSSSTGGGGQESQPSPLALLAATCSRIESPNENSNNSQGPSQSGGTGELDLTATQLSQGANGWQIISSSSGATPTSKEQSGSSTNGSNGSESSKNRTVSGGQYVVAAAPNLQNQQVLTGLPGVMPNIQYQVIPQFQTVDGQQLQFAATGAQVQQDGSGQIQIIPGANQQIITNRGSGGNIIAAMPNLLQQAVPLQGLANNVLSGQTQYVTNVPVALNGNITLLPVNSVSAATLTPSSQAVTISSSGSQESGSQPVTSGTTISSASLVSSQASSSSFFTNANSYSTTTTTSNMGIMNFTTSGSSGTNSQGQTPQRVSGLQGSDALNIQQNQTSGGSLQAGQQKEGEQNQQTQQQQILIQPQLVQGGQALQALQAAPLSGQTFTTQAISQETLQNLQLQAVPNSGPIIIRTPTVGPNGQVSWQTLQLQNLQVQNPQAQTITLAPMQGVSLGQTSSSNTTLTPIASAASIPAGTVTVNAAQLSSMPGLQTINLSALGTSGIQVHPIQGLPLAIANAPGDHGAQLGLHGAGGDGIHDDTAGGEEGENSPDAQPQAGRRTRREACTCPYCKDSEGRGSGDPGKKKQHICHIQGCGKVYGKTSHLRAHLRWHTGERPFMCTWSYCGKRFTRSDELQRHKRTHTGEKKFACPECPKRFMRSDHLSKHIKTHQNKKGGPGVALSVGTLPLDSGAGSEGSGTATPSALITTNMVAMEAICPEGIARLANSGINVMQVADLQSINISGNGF
Procedure, shortened: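 Measures mRNA induction of an Sp1-linked reporter in HepG2 cells 24 h post-dosing. Multiplexed reporters read by RT-PCR and capillary electrophoresis; DMSO serves as negative control and baseline.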

[15] = target: Signal transducer and activator of transcription 3 (Homo sapiens) (UniProt P40763); assay: ATG_STAT3_CIS: Attagene CIS-FACTORIAL HepG2 Assay for human Signal Transducer and Activator of Transcription 3 (STAT3) (AID 2282963); conditions: HepG2, Attagene cis-factorial STAT3 reporter transcription; actives raise or lower the signal
Chain of Signal transducer and activator of transcription 3 (Homo sapiens) (P40763 whole entry, looked up): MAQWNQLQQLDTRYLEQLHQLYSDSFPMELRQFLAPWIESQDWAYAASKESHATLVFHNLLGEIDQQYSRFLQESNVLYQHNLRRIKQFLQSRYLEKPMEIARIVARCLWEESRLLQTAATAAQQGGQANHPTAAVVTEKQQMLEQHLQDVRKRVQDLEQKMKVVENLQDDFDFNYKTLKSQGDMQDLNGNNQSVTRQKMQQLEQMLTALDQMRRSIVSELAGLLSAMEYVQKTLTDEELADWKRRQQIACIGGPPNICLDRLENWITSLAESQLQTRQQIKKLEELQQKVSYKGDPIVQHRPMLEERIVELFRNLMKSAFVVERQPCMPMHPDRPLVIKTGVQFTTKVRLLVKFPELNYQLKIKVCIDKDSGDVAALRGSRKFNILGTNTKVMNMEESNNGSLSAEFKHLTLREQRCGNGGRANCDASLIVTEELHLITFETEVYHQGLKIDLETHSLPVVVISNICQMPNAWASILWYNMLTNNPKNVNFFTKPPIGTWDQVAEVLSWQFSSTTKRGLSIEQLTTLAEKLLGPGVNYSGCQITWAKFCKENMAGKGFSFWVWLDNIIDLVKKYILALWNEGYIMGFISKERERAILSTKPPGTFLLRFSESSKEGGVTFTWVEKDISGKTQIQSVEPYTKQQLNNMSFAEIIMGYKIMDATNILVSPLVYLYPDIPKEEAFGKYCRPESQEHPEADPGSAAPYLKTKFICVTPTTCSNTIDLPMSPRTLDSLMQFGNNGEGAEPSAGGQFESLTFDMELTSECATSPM
Procedure, shortened: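 HepG2 cells transiently transfected with multiple cis-element-driven reporter units report endogenous transcription factor activity. After 24 h compound exposure, reporter mRNA is measured by RT-PCR, 6-FAM labelling, HpaI digestion and capillary electrophoresis. Fitted bidirectionally versus DMSO.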

[16] = ATG_TA_CIS: Attagene CIS-FACTORIAL HepG2 Assay for human TA Basal Promoter (AID 2282964); conditions: HepG2 Attagene CIS-factorial TA basal promoter reporter; actives raise or lower the signal
Procedure, shortened: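 HepG2 cells transiently transfected with multiple reporter units under cis promoter elements, reporting endogenous transcription factor activity; this endpoint tracks the TA basal promoter as background control. Reporter mRNA after 24 h dosing measured by RT-PCR/capillary electrophoresis; bidirectional fits versus DMSO.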

[17] = ATG_SREBP_CIS: Attagene CIS-FACTORIAL HepG2 Assay for human Sterol Regulatory Element Binding (SREBP) (AID 2282962); conditions: HepG2 Attagene cis-factorial SREBP reporter, mRNA; actives raise or lower the signal
Procedure, shortened: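 HepG2 cells transiently transfected with multiplexed cis-element reporter units report endogenous transcription factor activity. After 24 h of chemical exposure, reporter mRNA was quantified by RT-PCR, 6-FAM labelling, HpaI digestion and capillary electrophoresis; bidirectional fits used DMSO as baseline.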

[18] = ATG_GRE_CIS: Attagene CIS-FACTORIAL HepG2 Assay for human Glucocorticoid Response Elements (GRE) (AID 2282947); conditions: HepG2 GRE cis-reporter, Attagene multiplex mRNA; actives raise or lower the signal
Procedure, shortened: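 Transiently transfected HepG2 cells carrying GRE cis-reporter units (endogenous TF activity) dosed 24 h; reporter mRNA quantified by RT-PCR, 6-FAM labelling, HpaI digestion and capillary electrophoresis. Bidirectional fit versus DMSO baseline.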

[19] = ATG_RORE_CIS: Attagene CIS-FACTORIAL HepG2 Assay for human RAR-related Orphan Receptor Element (RORE) (AID 2282959); conditions: HepG2 Attagene cis-factorial RORE reporter, mRNA; actives raise or lower the signal
Procedure, shortened: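 Multiplexed reporter assay measuring mRNA induction from a cis promoter element in transiently transfected HepG2 cells after 24 h treatment. Detection via RT-PCR and capillary electrophoresis fluorescence; DMSO serves as baseline.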

[20] = ATG_PBREM_CIS: Attagene CIS-FACTORIAL HepG2 Assay for human Phenobarbital-responsive Enhancer Module (PBREM) (AID 2282955); conditions: HepG2 PBREM cis-reporter, Attagene multiplexed transcription; actives raise or lower the signal
Procedure, shortened: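 HepG2, transient MRTU transfection, 24 h dosing; RNA → oligo(dT) RT → PCR → 6-FAM extension → HpaI → CE. Bidirectional fit vs DMSO.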

Measured: AC50

CC1=CC[C@@H](C(C)(C)O)CC1
not listed: [17] | [18] | [19] | [20]
inactive: all other assays above

CC1=CCC(C(C)(C)O)CC1 (stereo not given)
not listed: [8] | [18] | [19] | [20]
inactive: all other assays above

CC(C)COC(=O)c1ccccc1O
active: [11] 44.8 µM
not listed: [2] | [20]
inactive: all other assays above

CC(=O)CCc1ccc(O)cc1
not listed: [2] | [20]
inactive: all other assays above

CC(C)(C)c1ccc(S)cc1
active: [11] 6.36 µM
not listed: [2] | [10]
inactive: all other assays above

Cc1cccc(O)c1
not listed: [2] | [16]
inactive: all other assays above

COc1ccc(N)c(C)c1
active: [11] 27.3 µM
not listed: [12] | [18] | [20]
inactive: all other assays above

CCCCC(CC)COCCO (stereo not given)
not listed: [2]
inactive: all other assays above
